Data published in PubChem BioAssay (NCI).
Compounds without any hit were thinned out: in the full panel of roughly 83,000, 20% have a hit.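 How to read the values: 0–100, growth inhibition (40 = 60% inhibited); 0, no net growth; -100 to 0, cell death (-40 = 40% of starting cells died; -100 = all dead).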 A number with no mark means an inactive call. Calls of active or inactive are those of the source. How the source made its calls: active means growth percent below 10; inactive means the rest.

Tested on: IGROV1 ovarian
Test: NCI-60 one-dose screen, 48 h (100 = growth as untreated, 0 = no growth, -100 = all killed)
Details: 10 µM unless noted

Row | SMILES | growth
1 | C=CN(C(=O)N1CCN(c2cc3c(cc2F)c(=O)c(C(=O)O)cn3C2CC2)CC1)c1nc(-c2ccccc2)cs1 | 105%
2 | CNCCCNc1nc2ccccc2c2c(=O)c3cc(Cl)ccc3sc12 | 33.2%
3 | CCOC(=O)C1=C(CCl)N(C)C(=O)NC1c1ccc2c(c1)OCO2 (stereo not given) | 74.6%
4 | COc1ccc(C2[C@@H](Cl)C(=O)N2c2cc(OC)c(OC)c(OC)c2)cc1Cl (stereo not given in full) | 33.5%
5 | Cn1cc(-c2nonc2-c2c[nH]c3ccccc23)c2cc(Br)ccc21 | 43%
6 | COc1cc2c3c(c4c5ccccc5[nH]c4c2c(OC)c1OC)C(=O)N(CCN1CCCCC1)C3=O | -68.8% (active)
7 | COC(=O)/C(CCC=C(C)C)=C1\[C@@H](OC(C)=O)C[C@@]2(C)[C@H]1C/C(=N/O)[C@H]1[C@@]3(C)CC/C(=N\O)[C@@H](C)[C@@H]3CC[C@@]12C | 100%
8 | Cc1[nH]n(-c2cccc(Cl)c2)c(=O)c1/C=C1\C=c2ccccc2=CC1=O | 33.9%
9 | CCN(CC)CCn1c2ccc(OC)cc2c2sc3cc(O)ccc3c(=O)c21 | 26.3%
10 | C=C1C(=O)O[C@H]2[C@H]1CC/C(COC(=O)NCc1ccc(Cn3c(=O)sn(-c4ccc(I)cc4)c3=O)cc1)=C\CC[C@@]1(C)O[C@@H]21 | 67.5%
11 | CS(=O)(=O)Nc1cc(-c2ccc3ncnc(Nc4ccc5c(cnn5Cc5ccncc5)c4)c3c2)cnc1Cl | 0.593% (active)
12 | COc1ccc2cc(C(=O)N3CCC([C@@H](C)C(=O)NCc4ccc5c(c4)OCO5)CC3)[nH]c2c1 | 41.6% [50 µM]
13 | Nc1ncccc1O | 67.2%
14 | CC1(C)CC[C@]2(CO)CC[C@]3(C)[C@](O)([C@H](O)C[C@@H]4[C@@]5(C)CCCNC(C)(C)[C@@H]5CC[C@]43C)[C@@H]2C1 | 102%
15 | CN(C)CCC(=O)C1CC1 | 92.3%
16 | CCCc1cc(=O)oc2c(C(=O)CC(C)C)c(O)c(CC=C(C)C)c(O)c12 | 36.9%
17 | CSc1ccc2c3c(n(CCCn4ccnc4)c(=O)c2c1)-c1ccccc1C3=O | 58.9%
18 | O=c1oc2ccccc2cc1-c1nn(-c2ccccc2)cc1-c1nn[nH]n1 | 99.1%
19 | COc1ccc(-c2cc(C(=O)N3N=C(c4ccc(N)cc4)CC3c3ccc(Cl)cc3)c3ccccc3n2)cc1 (stereo not given) | 43.9%
20 | COc1cc(/C=C/c2cn[nH]c2-c2ccc(C)cc2)cc(OC)c1OC | 51.9%

Row | SMILES | growth
21 | COc1ccc(Nc2ncc(I)c(NCCCNC(=O)C3CCC3)n2)cc1 | -20.8% (active)
22 | CN1CCOCCN(C)Cc2ccc3ccc(cc3c2)CN(C)CCOCCN(C)Cc2ccc3ccc(cc3c2)C1 | 74.8%
23 | S=c1ccnc[nH]1 | 110%
24 | c1ccc2cc(Cn3cc(CSc4nc5ccccc5s4)nn3)ccc2c1 | 93.9%
25 | O=C(O)c1cn(C2CC2)c2cc(N3CCN(C(=O)N4CCOCC4)CC3)c(F)cc2c1=O | 94%
26 | O=C(NCCN1CCOCC1)OCc1ccc2c(Cl)cc(Cl)c(O)c2n1 | 57.8%
27 | O=C(/C=C/c1ccccc1)c1ccc(-n2cc(CN3CCN(c4cc5c(cc4F)c(=O)c(C(=O)O)cn5C4CC4)CC3)nn2)cc1 | 84%
28 | Cc1cc(NCCCNc2ccnc3cc(Cl)ccc23)nc(Nc2ccc(C(=O)N3CCCCC3)cc2)n1 | 46.3%
29 | CC/C(=C(/c1ccc(O)cc1)c1ccc(OCCN2CCCCC2)cc1)c1ccc(OC)cc1 | 85.3%
30 | O=C(Nc1cccnc1Nc1ccccc1)c1cn(Cc2cccc(Oc3ccccc3)c2)nn1 | 78.1%
31 | Clc1cccc(C2Cc3cnccc3-c3[nH]c4ccncc4c32)c1 (stereo not given) | 52.7%
32 | C=C1C(=O)O[C@H]2[C@H]1CC/C(COC(=O)NCc1ccc(Cn3c(=O)sn(-c4ccccc4)c3=O)cc1)=C\CC[C@@]1(C)O[C@@H]21 | -40.1% (active)
33 | O=C(NCCCCCCNC(=O)OCc1ccc2c(Cl)cc(Cl)c(O)c2n1)OCc1ccc2c(Cl)cc(Cl)c(O)c2n1 | -88.3% (active)
34 | C/C(Cc1ccc(Cl)cc1)=C(\c1ccc(OCCN2CCCCCC2)cc1)c1ccc(OC(=O)c2ccccc2)cc1 | 24.4%
35 | CC(O)CNC(Cc1ccccc1)c1ccc2c(c1)OCO2 (stereo not given) | 101%
36 | OC1(c2ccccc2)c2ccccc2N(c2ccccc2)c2ccc(Cl)cc21 (stereo not given) | -94.5% (active)
37 | O=C(Cc1ccc(/C=C/C(=O)c2ncc[nH]2)cc1)Nc1cc(F)c(F)c(F)c1 | 55.8%
38 | C/C(=N\Nc1ccccc1)c1ccc(NC2=CC(=O)c3ccccc3C2=O)cc1 | 50.8%
39 | O=S(=O)(Nc1ccc2ccccc2c1)c1ccc(-c2cnc(C3CC3)o2)cc1 | 39.1%
40 | O=c1c2ccccc2n(C[C@H]2CO2)c2ccccc12 | -52.3% (active)
